This is a sample that favours compounds with a hit; in the whole collection about 10% have one here.
GPT2 inhibitor – GPT2 alanine aminotransferase inhibition | Q8TD30 | Recombinant GPT2, coupled pyruvate oxidase/HRP Amplex Red fluorescence | Potency, µM (top dose mostly 57.7 µM), for the others: top-dose activity change, negative = inhibition, most hits filed as inhibitors | 0.25% of 100,000 active | AID 1671188; note: nearly all actives have a fitted effect of over 60% in size
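Fluorescence of coupled pyruvate oxidase/HRP/Amplex Red system (50uM Amplex, 30 min, dark) reports pyruvate formed by GPT2. Enzyme reaction: 10ng/uL GPT2, 2mM L-alanine, 250uM a-KG, 30 min room temperature, pH 7.5; 50uM AOA control.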
FLuc inh – blocks purified firefly luciferase enzyme activity. 2.5% of 76,000 active. AID 1347043. purified P. pyralis luciferase, luminescence, biochemical. Potency, µM (top dose mostly 115 µM), usual class: inhibitors; note: nearly all actives have a fitted effect of over 65% in size
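FLuc 10nM, D-luciferin 10uM, ATP 10uM, Mg acetate 10mM, Tris acetate pH 7.5, Tween/BSA; cpd qHTS; enzyme added last; CCD luminescence.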
HEK293 tox – cytotoxic compounds in HEK 293 cells; HEK 293 viability, ATP luminescence (CellTiter-Glo), 48-72 h; Potency, µM (highest dose often 115 µM), for inactives: at the highest dose activity change, negative = cytotoxicity, actives largely listed as inhibitors; 6.6% of 94,000 active; note: nearly all actives have a fitted effect of over 60% in size
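Viability of HEK 293 cells, plated at 250 cells/well, was judged by cellular ATP after compound treatment for 48 or 72 hr. Luminescence was imaged 10 min after CellTiter-Glo addition at room temperature.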
NIH3T3 tox – cytotoxic compounds in NIH 3T3 cells | NIH 3T3 viability, CellTiter-Glo ATP luminescence, 48-72 h | 4.3% of 94,000 active | Potency, µM (series often up to 96.7 µM), for the others: at the top dose activity change, negative = cytotoxicity, most hits filed as inhibitors; note: nearly all actives have a fitted effect of over 55% in size
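Viability of NIH 3T3 cells after 48 or 72 hr compound treatment at 37 °C was assessed by CellTiter-Glo, with luminescence imaged following a 10 min room-temperature step.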
hNpr1 antagonist – antagonists of human natriuretic peptide receptor Npr1; 1.6% of 76,000 active; AID 1347048; P16066; HEK293 hNpr1 GloSensor cGMP, ANP-stimulated luminescence; Potency, µM (titrated, usually from 46.3 µM), for inactives: top-dose activity change, negative = inhibition, usual class: inhibitors; calls by dose curve; note: nearly all actives have a fitted effect of over 60% in size
Target sequence (P16066 whole entry, looked up): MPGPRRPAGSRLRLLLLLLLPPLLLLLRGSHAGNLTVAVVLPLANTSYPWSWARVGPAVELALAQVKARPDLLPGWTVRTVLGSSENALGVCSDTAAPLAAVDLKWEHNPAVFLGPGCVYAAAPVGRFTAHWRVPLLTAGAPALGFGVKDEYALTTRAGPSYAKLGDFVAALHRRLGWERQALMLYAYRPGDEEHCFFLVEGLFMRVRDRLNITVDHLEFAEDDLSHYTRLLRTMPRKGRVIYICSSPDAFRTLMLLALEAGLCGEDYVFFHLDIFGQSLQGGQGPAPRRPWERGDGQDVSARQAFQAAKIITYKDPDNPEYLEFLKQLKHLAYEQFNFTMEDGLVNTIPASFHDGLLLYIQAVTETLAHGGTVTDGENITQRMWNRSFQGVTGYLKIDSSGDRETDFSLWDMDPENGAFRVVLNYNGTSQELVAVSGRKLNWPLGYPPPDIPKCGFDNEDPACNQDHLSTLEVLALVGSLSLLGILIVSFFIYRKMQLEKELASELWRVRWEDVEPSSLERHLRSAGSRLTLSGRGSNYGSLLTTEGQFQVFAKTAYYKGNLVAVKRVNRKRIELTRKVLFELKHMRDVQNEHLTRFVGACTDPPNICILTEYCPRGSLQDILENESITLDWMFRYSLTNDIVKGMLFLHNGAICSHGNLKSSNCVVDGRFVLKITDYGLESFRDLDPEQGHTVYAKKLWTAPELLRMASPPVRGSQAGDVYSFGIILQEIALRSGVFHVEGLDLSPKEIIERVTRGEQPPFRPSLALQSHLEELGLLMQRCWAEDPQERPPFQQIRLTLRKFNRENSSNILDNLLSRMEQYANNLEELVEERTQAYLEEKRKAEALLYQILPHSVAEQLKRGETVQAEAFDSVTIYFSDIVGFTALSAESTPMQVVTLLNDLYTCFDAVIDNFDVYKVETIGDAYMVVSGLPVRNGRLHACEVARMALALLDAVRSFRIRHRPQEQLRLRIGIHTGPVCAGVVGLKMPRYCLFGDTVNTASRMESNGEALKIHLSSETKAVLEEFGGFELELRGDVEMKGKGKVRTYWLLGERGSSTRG
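HEK293 cells stably expressing human Npr1 and cGMP GloSensor pGS-40F, loaded 2 h with 2% GloSensor reagent, given compound 30 min at room temperature. Luminescence read before and 20 min after 0.1 nM hNppA.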
Numbers without * were called inactive; [ ] = dose if it differs, or a comment. Unless noted, calls come from the whole dose curve; as a rule, active = well fitted curve in the direction sought with a large enough effect; inconclusive = small, poorly fitted or top-dose-only effect, or another doubt; inactive = no such curve, though single readings can be large; an effect the other way counts as inactive or inconclusive. % is set by controls: 0 for no effect and ±100 for the full control effect; potency is the fitted concentration of half-maximal effect.

`O=c1n(-c2ccc(C(F)(F)F)cc2)nc2n1CCN(Cc1ccsc1)C2` gave GPT2 inhibitor inconclusive, HEK293 tox 50µM* and NIH3T3 tox inconclusive.
COc1cccc(C(=O)Nc2cnc(-c3ccccc3)nc2)c1 was read as GPT2 inhibitor -7%, FLuc inh inactive, HEK293 tox inconclusive, NIH3T3 tox -22% and hNpr1 antagonist -29%.
`COCC(=O)N1CCCN(CCc2ccccc2)c2ccccc21` gave GPT2 inhibitor inactive, FLuc inh inactive, HEK293 tox 35µM*, NIH3T3 tox -29% and hNpr1 antagonist -12%.
`COCCNC(=O)C(C)(C)Oc1nn(Cc2cccc(Cl)c2)c2ccccc12` gave GPT2 inhibitor inconclusive, FLuc inh inactive, HEK293 tox 79µM*, NIH3T3 tox inconclusive and hNpr1 antagonist -27%[70.6 µM].
O=C(c1ccc[nH]1)N1CCN(C(=O)c2nnn3c2COC(c2ccc(Cl)cc2)C3)CC1 (centres undefined) was read as GPT2 inhibitor inactive, FLuc inh inactive, HEK293 tox -19%, NIH3T3 tox -11% and hNpr1 antagonist -2%.
CC1=C[C@@H](CNC(=O)c2cccnc2)[C@H](C(C)C)C[C@H]1CC(=O)NCc1ccccn1 was read as GPT2 inhibitor inconclusive, FLuc inh inconclusive, HEK293 tox -22%[172 µM], NIH3T3 tox 0%[174 µM] and hNpr1 antagonist -1%[70.6 µM].
Screening O=C(c1cc2n(n1)CC(c1ccc(Cl)cc1)OC2)N1CCN(c2ccc(F)cc2)CC1 (centres undefined) returned GPT2 inhibitor inactive, FLuc inh inactive, HEK293 tox 40µM*, NIH3T3 tox inconclusive and hNpr1 antagonist inconclusive.
For Cn1ncc2c(C(=O)CCc3ccc(F)cc3)cc(-c3ccc(Cl)cc3Cl)nc21 the results were GPT2 inhibitor -19%, HEK293 tox 35µM* and NIH3T3 tox 32µM*.
`Cc1ccc(Nc2ccnc(N3CCCC3C(=O)NC3CCCC3)n2)cc1` (centres undefined) gave GPT2 inhibitor inactive, HEK293 tox inconclusive and NIH3T3 tox inconclusive.
`O=C(NCc1ccco1)c1ccc(-c2ccc(N3CCCCCC3)nc2)cc1` gave GPT2 inhibitor 2%, FLuc inh inconclusive, HEK293 tox 40µM*, NIH3T3 tox inconclusive and hNpr1 antagonist -20%.
For O=C1NCc2ccccc2CC12CCCN2Cc1ccsc1 (centres undefined) the results were GPT2 inhibitor -10%, HEK293 tox -24% and NIH3T3 tox -22%.
`Cn1ncc2c(C(=O)NCc3ccc(Cl)cc3)cc(-c3ccccc3C(F)(F)F)nc21` gave HEK293 tox 32µM* and NIH3T3 tox inconclusive.
Screening OC1(c2csc(CN3CCc4ccccc4C3)n2)CCN(C2CCC2)CC1 returned GPT2 inhibitor -36%[88.5 µM], FLuc inh inactive, HEK293 tox 71µM*, NIH3T3 tox 100µM* and hNpr1 antagonist 4%[70.6 µM].
For O=C(c1ccc(F)cc1)N1C[C@@H]2C[C@H](C1)c1ccc(NS(=O)(=O)c3cccc(F)c3)c(=O)n1C2 the results were GPT2 inhibitor -18%, FLuc inh inactive, HEK293 tox -15%, NIH3T3 tox -16% and hNpr1 antagonist -8%.
Screening CC(=O)N1CC(N2C(=O)c3c(c(C)nn3-c3ccccc3)C2C2CC2)C1 (centres undefined) returned HEK293 tox 4%[172 µM] and NIH3T3 tox inconclusive.
`COc1cccc(C(=O)N2CCC(N3C[C@H](O)C[C@H]3C(=O)Nc3ccccc3OC)CC2)c1` gave GPT2 inhibitor inactive, FLuc inh inactive, HEK293 tox inconclusive, NIH3T3 tox -11% and hNpr1 antagonist -2%.
For COc1ccc(NC(=O)c2ccc3nc(-c4ccccn4)oc3c2)cc1 the results were GPT2 inhibitor -3%, HEK293 tox 25µM* and NIH3T3 tox -39%.
Screening C#CCNC(=O)[C@@H]1Cc2cn(CC3CC3)c3cccc(c23)[C@H](CC(C)C)N1 returned GPT2 inhibitor 0%[88.5 µM], FLuc inh inactive, HEK293 tox 71µM*, NIH3T3 tox 45µM* and hNpr1 antagonist -13%[70.6 µM].
O=C(NCCc1ccccc1)c1nc2sccn2c1-c1ccc(F)cc1 was read as GPT2 inhibitor -1%, HEK293 tox inconclusive and NIH3T3 tox inconclusive.
OC[C@@H]1CN(c2ccc(-c3nc(-c4cccc(C(F)(F)F)c4)no3)cn2)C[C@H]1CO was read as GPT2 inhibitor inactive, FLuc inh inactive, HEK293 tox inconclusive, NIH3T3 tox -30% and hNpr1 antagonist -23%.
`Fc1ccccc1-c1noc(-c2nc(-c3ccccc3F)no2)n1` gave GPT2 inhibitor inconclusive, FLuc inh inactive, HEK293 tox -6%, NIH3T3 tox inactive and hNpr1 antagonist 3%.
Screening COCCN1CCOc2nc(-c3ccc(Oc4ccccc4)cc3)ncc2C1=O returned GPT2 inhibitor -11%[88.5 µM], FLuc inh 22µM*, HEK293 tox 56µM*, NIH3T3 tox inconclusive and hNpr1 antagonist 22µM*.
CC1=C[C@@H](CNC(=O)c2cccc(F)c2)[C@H](C(C)C)C[C@H]1CC(=O)NCc1cccnc1 was read as GPT2 inhibitor -25%, FLuc inh inactive, HEK293 tox inconclusive, NIH3T3 tox inconclusive and hNpr1 antagonist -13%.
Screening Cc1cccc(CC(=O)N2CCCC(n3cc(-c4nc(-c5ccccc5)no4)nn3)C2)c1 (centres undefined) returned GPT2 inhibitor 0%, FLuc inh inconclusive, HEK293 tox inconclusive, NIH3T3 tox inconclusive and hNpr1 antagonist -22%.
CCOC(=O)C[C@@H]1C[C@@H](C(C)C)[C@H](CNC(=O)c2ccc(F)cc2)C=C1C was read as GPT2 inhibitor 1%[88.5 µM], FLuc inh inactive, HEK293 tox 35µM*, NIH3T3 tox inconclusive and hNpr1 antagonist inconclusive.
Cc1noc(C)c1-c1cc2cc(CN(C)C)oc2c(N2CCN(Cc3ccccc3)CC2)n1 was read as GPT2 inhibitor inconclusive, FLuc inh inactive, HEK293 tox 50µM*, NIH3T3 tox 35µM* and hNpr1 antagonist -3%.
`Cc1cccc(-c2ccc(CN)cc2)c1` gave GPT2 inhibitor -5%[88.5 µM], HEK293 tox 63µM* and NIH3T3 tox 32µM*.
`O=C1COc2ccc(-c3ccncc3)nc2CN1Cc1ccccc1F` gave GPT2 inhibitor 3%[88.5 µM], FLuc inh inactive, HEK293 tox inconclusive, NIH3T3 tox 89µM* and hNpr1 antagonist 1%[70.6 µM].
